Rows were chosen to be rich in hits. Some 2.8% of all compounds tested hit in one or more screens of this group.
PAFAH2 inh – inhibitors of human PAFAH2; AID 492956; Q99487; inhibition, % at 3.39 µM; actives 0.99% (n = 340,000); recombinant PAFAH2, FP-rhodamine activity probe, fluorescence polarization;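 active means inhibition above the mean over all tested compounds plus 3 SD, cut at about 30% in these data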;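 further: inhibitors block probe labeling of enzyme so polarization drops; 0% = enzyme with DMSO and 100% = wells lacking PAFAH2 protein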
pPAFAH inh – pPAFAH (human) enzyme inhibition | recombinant pPAFAH, FP-rhodamine probe fluorescence polarization | inhibition, % at 3.39 µM | actives 1.5% (n = 330,000) | AID 463082;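 active means inhibition above the mean inhibition across the screen plus 3 SD, cut at about 25% in these data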;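 further: inhibitors block binding of the rhodamine activity-based probe so polarization drops; 0% = enzyme with DMSO and 100% = wells lacking pPAFAH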
DAGLB inh – blocks human DAGLB lipase activity; Q8NCG7; HEK293T DAGLB membrane lysate, EnzChek fluorogenic substrate; inhibition, % at 5.17 µM; actives 0.059% (n = 340,000); in the data active means inhibition above about 34%;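 further: 0% = enzyme with vehicle and 100% = wells lacking enzyme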
PAFAH1B3 inh – blocks human PAF acetylhydrolase 1B catalytic subunit 3. Q15102. recombinant PAFAH1B3, FP-rhodamine probe, fluorescence polarization. inhibition, % at 3.39 µM. actives 0.28% (n = 340,000). AID 492972;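 active means inhibition above the screen-wide average of all tested compounds plus 3 SD, cut at about 25% in these data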;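 further: 0% = enzyme with DMSO only and 100% = wells lacking PAFAH1B3 protein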
Target sequence (Q15102 whole entry, looked up): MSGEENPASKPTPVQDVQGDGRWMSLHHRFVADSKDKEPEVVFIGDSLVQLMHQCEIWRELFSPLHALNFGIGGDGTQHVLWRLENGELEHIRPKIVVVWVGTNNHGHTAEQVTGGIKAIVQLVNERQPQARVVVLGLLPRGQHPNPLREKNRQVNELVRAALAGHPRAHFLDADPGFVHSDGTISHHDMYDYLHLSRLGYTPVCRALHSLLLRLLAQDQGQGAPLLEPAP
HTRA1 inhibitor – inhibitors of human serine peptidase HTRA1; Q92743; recombinant HTRA1, FP-rhodamine activity-based probe, fluorescence polarization; inhibition, % at 5.96 µM; actives 0.5% (n = 340,000); AID 504803; in the data active means inhibition above about 36%;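 further: 0% = enzyme with DMSO and 100% = wells lacking enzyme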
PAFAH1B2 FP inh – PAFAH1B2 (human) inhibition; inhibition, % at 3.39 µM; AID 492953; recombinant PAFAH1B2, FP-rhodamine activity probe, fluorescence polarization; P68402; actives 1.2% (n = 340,000);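 active means inhibition above the mean of all tested compounds plus 3 SD, cut at about 24% in these data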;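 further: 0% = enzyme with DMSO and 100% = wells lacking PAFAH1B2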
Target sequence (P68402 whole entry, looked up): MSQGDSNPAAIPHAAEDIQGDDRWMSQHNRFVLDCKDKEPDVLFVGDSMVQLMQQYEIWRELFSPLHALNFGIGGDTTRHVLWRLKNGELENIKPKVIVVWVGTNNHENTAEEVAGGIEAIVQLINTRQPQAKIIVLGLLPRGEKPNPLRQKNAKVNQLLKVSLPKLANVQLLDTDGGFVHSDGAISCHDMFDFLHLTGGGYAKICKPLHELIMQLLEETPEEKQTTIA
Active calls of the source: *; x = no result given.

SMILES	PAFAH2 inh	pPAFAH inh	DAGLB inh	PAFAH1B3 inh	HTRA1 inhibitor	PAFAH1B2 FP inh
CCCCC1=CC2=CC(=O)C(C)(OC(=O)c3cnc4ccccc4n3)C(=O)C2=CO1 (stereo not drawn)	x	57.0*	x	x	x	x
Cc1ccc(S(=O)(=O)Oc2ccc(/C=C3/C(=N)N4C(=NC3=O)SN=C4S(C)(=O)=O)cc2)cc1	-1.1	3.4	3.6	2.6	-14.5	50.0*
O=C(CN1C(=O)c2ccccc2C1=O)Nc1cccc2cccnc12	-2.0	2.4	1.2	3.4	-1.5	-1.5
Cc1ccc(-n2cccc2/C=C2/C(=N)N3C(=NC2=O)SN=C3S(C)(=O)=O)cc1	-6.5	2.0	9.6	-7.7	-46.8	27.7*
COC(=O)CCCC1=CC2=CC(=O)C(C)(OC(=O)c3cccs3)C(=O)C2=CN1c1ccccc1 (stereo not drawn)	3.2	11.1	4.7	5.2	3.1	5.7
COc1ccc(NCC(O)COc2ccc(C(C)(C)C)cc2)cc1 (stereo not drawn)	0.4	12.3	-7.8	7.6	12.7	27.0*
O=C(NCCc1ccccc1F)C1CC(=O)N(c2cccc(C(F)(F)F)c2)C1 (stereo not drawn)	-0.3	x	-3.1	3.9	1.7	4.6
CC(=O)c1ccc(S(=O)(=O)N2CCN(CCOc3ccc(Br)cc3)CC2)cc1	-5.4	3.3	-5.2	3.6	-16.2	2.1
Cc1ccccc1CS(=O)(=O)c1cn(CC(=O)N2CCOCC2)c2ccccc12	1.6	3.7	-1.5	-2.2	0.1	6.5
Cc1ccc(SCC(=O)OCn2nnc3ccccc3c2=O)cc1C	-8.1	29.8*	-1.0	5.9	-1.5	6.3
Nc1nc(-c2ccc(F)cc2)cs1	-11.3	-2.3	-0.1	-1.7	0.1	54.9*
Cc1nc(N2CCOCC2)[nH]c(=O)c1C(O)C(Cl)(Cl)Cl (stereo not drawn)	0.5	3.9	-0.3	3.1	3.3	-2.3
O=C(/C=C/c1ccccc1)COC(=O)c1ccccc1	12.1	x	0.8	9.8	-4.3	6.6
N#C/C(=C/c1cn[nH]c1-c1ccc(Br)cc1)C(=O)O	8.2	8.8	0.5	18.2	0.5	30.5*
COc1ccccc1NC(=O)c1ccc(-c2nn(C)c(=O)c3ccccc23)cc1	-8.5	-0.4	0.2	5.8	-1.2	3.0
O=C(N1CCCC1)C12CC3CC(CC(C3)C1)C2	3.0	-5.2	-0.8	-3.3	-0.9	8.3
CC(NC(=O)CCNS(=O)(=O)c1ccc2c(c1)oc(=O)n2C)c1ccccc1 (stereo not drawn)	6.1	4.8	1.9	5.0	-2.9	8.2
CC(Sc1ccc(Cl)cc1)C(=O)NCc1ccc2c(c1)OCO2 (stereo not drawn)	-14.5	1.4	-1.9	5.7	0.7	24.3*
O=C(O)CC1c2ccccc2C=Cc2ccccc21	-1.1	3.2	-6.1	4.2	8.4	0.0
Cc1cc(C)n(-c2ccc([N+](=O)[O-])cc2-c2nn[nH]n2)n1	-0.3	1.4	7.5	1.0	-19.0	9.2
Cc1ccccc1-c1nc2sc(-c3ccccc3)cc2c(=O)o1	66.4*	10.1	0.0	-3.3	-7.2	-0.5
CC1CCCC(NC(=O)COC(=O)c2ccc([N+](=O)[O-])s2)C1C (stereo not drawn)	65.6*	16.4	-0.6	53.2*	28.9	14.9
COc1cc2nc(NC(=O)c3ccc(F)cc3Cl)sc(=O)c2cc1OC	1.2	2.9	10.2	5.4	-8.8	1.1
COc1ccc(NC(=O)Cn2ccc(C(F)(F)F)n2)cc1S(=O)(=O)N1CCOCC1	3.5	-5.9	-0.9	-0.5	-4.5	2.5
CN1CCC(=O)N([C@H](CSc2ccc(Br)cc2)Cc2ccccc2)CC1	0.7	7.8	0.3	4.3	-3.7	9.9
SMILES	PAFAH2 inh	pPAFAH inh	DAGLB inh	PAFAH1B3 inh	HTRA1 inhibitor	PAFAH1B2 FP inh
CCCCC[C@@H]1C=C(C(=O)O)[C@H](c2ccc(Br)cc2)N1S(=O)(=O)c1ccc(C)cc1	3.6	4.0	7.1	0.3	-55.6	26.7*
O=C(COC(=O)Cc1ccsc1)Nc1ccc(F)cc1Cl	-3.6	28.7*	-3.9	4.1	3.0	-1.9
CCOc1ncccc1C(=O)OC(C)C(=O)NC(=O)NC1CCCCC1 (stereo not drawn)	1.6	4.2	-5.2	3.7	21.6	-2.3
COc1cc(/C=C2\CCc3c2nc2ccccc2c3C(=O)O)cc(OC)c1OC	17.7	31.6*	2.1	11.0	30.5	-1.4
Oc1c(CN2CCOCC2)cc(COCc2ccccc2)c2cccnc12	5.1	8.8	2.5	3.7	27.9	1.8
CC(NS(=O)(=O)c1ccc2c(c1)OCCO2)c1ccccc1 (stereo not drawn)	6.4	8.4	0.3	5.7	2.9	27.1*
